# Measured values from PubChem BioAssay AID687022 (Broad Institute, 2013).
# In all, about 1,000 compounds went through this assay and about 360 (36%) were called active. The list is a sample of the results. Values without a mark were called inactive.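 Rule for the calls: active = Fitted curve of melting temperature shift crosses the 1.0 threshold at or below the sample's highest valid tested concentration; inconclusive = Flat fit with activity 30 to 70, or invalid fit; inactive = Opposite direction, flat within 30, or no crossing.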
# Target: Fibroblast growth factor 22 (Homo sapiens) (UniProt Q9HCT0)
# Experiment: FGF22 ligand-induced thermal stabilization – biophysical, thermal shift, cherry-pick, FGF22 synaptogenesis inhibitor project, dose response (AID 687022); note: reference of the scale not given here
# Conditions: recombinant FGF22 thermal shift, SYPRO orange melting; series mostly up to 38 µM; Tm shift activity: at the top concentration
# Sequence of Fibroblast growth factor 22 (Homo sapiens) (Q9HCT0 whole entry, looked up): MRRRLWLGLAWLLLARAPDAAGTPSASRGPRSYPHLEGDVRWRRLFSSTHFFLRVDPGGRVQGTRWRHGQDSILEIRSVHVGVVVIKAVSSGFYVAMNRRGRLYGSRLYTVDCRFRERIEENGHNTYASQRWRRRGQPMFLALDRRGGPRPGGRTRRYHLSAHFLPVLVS
row,Compound,Tm shift activity
1,Cc1[nH]c(=O)[nH]c(=O)c1S(=O)(=O)Nc1cccc([N+](=O)[O-])c1C,0.356%
2,CCCNC(=O)N1CC(=O)N2[C@H](C1)[C@@H](c1ccc(-c3cccc(C)c3)cc1)[C@@H]2CO,-0.204%
3,O=c1cc[nH]c2ccc(Cl)cc12,-0.177%
4,CC(=O)c1cccc(NC(=O)C2CCCN2S(=O)(=O)c2cccs2)c1 (stereo not drawn),0.238%
5,COc1ccc(CCC(C)NC(=O)Cc2ccc(OC)c(OC)c2)c(OC)c1 (stereo not drawn),-0.077%
6,CCCN(C)C[C@H]1Oc2cc(-c3ccncc3)ccc2S(=O)(=O)N([C@H](C)CO)C[C@H]1C,-0.032%
7,O=C1C2C(C(=O)N1CCc1ccccc1)C1C=CC2C12CC2 (stereo not drawn),-0.247%
8,CCOC(=O)C1CCC(CNCc2ccccc2C)CC1 (stereo not drawn),0.003%
9,N#CCSc1n[nH]c2nc3c(c(=O)n12)C1(CCCCC1)Cc1ccccc1-3,0.19%
10,COc1cc(C(=O)NC(=S)Nc2ccccc2[N+](=O)[O-])cc(OC)c1OC,-0.198% [at 19.5 µM]
11,C/C(=N\NC(=O)CNC(=O)c1ccncc1)c1ccc(C)cc1,-0.146%
12,CN(CC(=O)Nc1ccccc1Cl)C(=O)COC(=O)c1nc(Cl)ccc1Cl,-0.071%
13,CCn1c(O)c(C=NCc2ccccc2)sc1=S,0%
14,C[C@@H]1CN([C@H](C)CO)C(=O)Cc2cc(NS(C)(=O)=O)ccc2O[C@@H]1CN(C)Cc1ccc(C(=O)O)cc1,0.177% [at 42 µM]
15,CC(C)CC#Cc1cnc2c(c1)C(=O)N([C@@H](C)CO)C[C@H](C)[C@@H](CN(C)Cc1ccccn1)O2,0.044%
16,O=C(CCc1ccc(S(=O)(=O)N2CCOCC2)cc1)Nc1ccccc1F,-0.061%
17,C/C=C/c1ccc([C@@H]2[C@H](C#N)N(C(=O)CN3CCOCC3)[C@H]2CO)cc1,-0.102% [at 42 µM]
18,COc1cc(CCC(=O)OCC(=O)Nc2ccc(C)cc2Br)cc(OC)c1OC,-0.237%
19,CN1CCN(C(=O)C[C@@H]2CC[C@H]3[C@@H](COC[C@H](O)CN3CC3CCCCC3)O2)CC1,0.165%
20,C[C@H]1CN([C@@H](C)CO)S(=O)(=O)c2ccc(/C=C/c3ccccc3)cc2O[C@@H]1CN(C)Cc1ccc(C(=O)O)cc1,-0.154% [at 42 µM]
21,CCCC#Cc1ccc2c(c1)O[C@H](CN(C)C(C)=O)[C@@H](C)CN([C@@H](C)CO)S2(=O)=O,-3.12%
22,C[C@H]1CN([C@@H](C)CO)S(=O)(=O)c2ccc(C#Cc3ccncc3)cc2O[C@H]1CN(C)C(=O)Nc1ccc2c(c1)OCO2,0.854%

row,Compound,Tm shift activity
1,COc1cc(C2C(C#N)=C(N)Oc3n[nH]c(-c4cccnc4)c32)cc(Br)c1O (stereo not drawn),-0.165%
2,C[C@@H]1CN([C@@H](C)CO)C(=O)CCCn2nncc2CO[C@H]1CN(C)Cc1ccccc1C(=O)O,-0.141% [at 42 µM]
3,CCN1C(=O)c2cccc3c(S(=O)(=O)Nc4ccc(O)c(C(=O)O)c4)ccc1c23,0.895% [at 5 µM]
4,O=C(COc1ccc(S(=O)(=O)Nc2ccccc2)cc1)NCc1ccncc1,0.021%
5,CN(C)CCN1C(=O)C2C3C=CC(C3)C2C1=O (stereo not drawn),0.54%
6,COCC(=O)N(C)C[C@H]1Oc2cc(C#Cc3ccccc3)ccc2S(=O)(=O)N([C@H](C)CO)C[C@H]1C,0.274% [at 42 µM]
7,O=C(NCC[C@@H]1CC[C@@H](NC(=O)C2CCOCC2)[C@H](CO)O1)Nc1ccc(Cl)cc1,0.778% [at 42 µM]
8,CC(C)NC(=O)Nc1ccc2c(c1)C(=O)N([C@H](C)CO)C[C@H](C)[C@H](CN(C)C(=O)Nc1cccc3ccccc13)O2,-0.245% [at 42 µM]
9,O=C(O)C1CSC2(CCN(Cc3ccccc3)CC2)N1 (stereo not drawn),-0.082%
10,Fc1ccccc1Nc1n[nH]c(=S)s1,-3.98%
11,COc1cc(/C=N/NC(=O)c2ccncc2)ccc1OCC(=O)Nc1cccc([N+](=O)[O-])c1,-0.027%
12,O=C(N/N=C/c1cccc(O)c1)c1cc(-c2ccc3c(c2)OCO3)n[nH]1,0.613%
13,CC(=O)N(C)C[C@@H]1Oc2ncc(C#CC(C)(C)O)cc2C(=O)N([C@@H](C)CO)C[C@H]1C,-0.011%
14,Cc1nc2cc(C(=O)NCc3ccc4c(c3)OCO4)ccc2n1-c1ccc(Br)cc1,0.351%
15,O=[N+]([O-])c1ccc2oc(/C=C/c3ccc(O)cc3)nc2c1,-0.179%
16,C[C@@H]1CN([C@@H](C)CO)C(=O)c2cc(NS(C)(=O)=O)ccc2O[C@@H]1CN(C)Cc1ccc2c(c1)OCO2,-0.083%
17,C[C@H](CO)N1C[C@H](C)[C@H](CN(C)C(=O)CC2CC2)Oc2ncc(C#CC3(O)CCCC3)cc2C1=O,-0.167%
18,O=C(NC[C@@H]1[C@H](c2ccccc2)[C@H](CO)N1C(=O)Cc1cccnc1)C1CC1,-0.166% [at 42 µM]
19,CCc1cccc(NS(=O)(=O)c2ccc3c(c2)NC(=O)CC(=O)N3)c1,0.132%
20,CCC(=O)N1CC2(C1)[C@H](c1ccc(-c3cccc(C)c3)cc1)[C@@H](CO)N2S(C)(=O)=O,-0.418%
21,O=C(C1CCOCC1)N1C[C@@H]2[C@H](c3ccccc31)[C@@H](CO)N2Cc1ccccc1,-0.009% [at 42 µM]
22,CC(OC(=O)c1ccccc1)C(=O)NCCC1=CCCCC1 (stereo not drawn),-0.183%

row,Compound,Tm shift activity
1,O=C(COc1cccc(Cl)c1)NCC(c1cccs1)N1CCOCC1 (stereo not drawn),-0.157%
2,Cc1cccc(NC(=O)COc2coc(CN3CCc4ccccc4C3)cc2=O)c1,0.031%
3,c1ccc(NCc2ccccn2)cc1,0.047%
4,CN1CCN(C(=O)C[C@H]2C=C[C@@H](NC(=O)c3ccc4c(c3)OCO4)[C@H](CO)O2)CC1,0.43% [at 42 µM]
5,CN(C)S(=O)(=O)n1cnc([C@@H]2[C@@H]3C(=O)OC[C@@H]3C[C@]23N=CN(Cc2ccccc2)C3=O)c1,-0.031%
6,CCc1ccc(NC(=O)c2ccc(-n3cncn3)c([N+](=O)[O-])c2)cc1,0.367%
7,O=C(Nc1cccc2ccccc12)c1cccc([N+](=O)[O-])c1,0.033%
8,O=[N+]([O-])c1ccc2nc(-c3ccc(Cl)cc3)[nH]c2c1,0.366%
9,Cc1nc2ccc(NC(=O)c3cc([N+](=O)[O-])cc([N+](=O)[O-])c3Cl)cc2s1,0.47%
10,COc1cc([N+](=O)[O-])ccc1NC(=O)CN1CCCC1,0.026%
11,CN=C1NN=C(c2cc(C)n(-c3c(C)n(C)n(-c4ccccc4)c3=O)c2C)CS1,-0.139%
12,Cc1ccc(-c2c[n+](CC(=O)Nc3ccc(C)cc3C)c3n2CCC3)cc1,-0.152%
13,COC(=O)Cc1n[nH]c(=O)c2ccccc12,-0.034%
14,Cn1cccc1/C=N/NC(=O)Cc1cccc2ccccc12,-0.271%
15,N#CCC(=O)Nc1ccc(C(=O)NCCc2c[nH]c3ccccc23)cc1,-0.09% [at 10 µM]
16,O=C(NCCc1c[nH]c2ccccc12)C(=O)NCC1CCCO1 (stereo not drawn),-0.006%
17,COc1cccc(S(=O)(=O)Nc2ccc3c(c2)[C@@H]2C[C@H](CC(=O)NC4CCCCC4)O[C@@H](CO)[C@@H]2O3)c1,-0.228%
18,C=CCC1c2cccc(C(=O)O)c2C(=O)N1c1cccc(OC)c1 (stereo not drawn),0.004%
19,COCC(=O)Nc1ccc2c(c1)[C@H]1C[C@@H](CC(=O)NCc3ccccn3)O[C@H](CO)[C@H]1O2,-0.244%
20,CCOC(=O)c1c(C)oc2cc(Br)c(O)c(Br)c12,0.458%
21,C[C@H]1CN([C@@H](C)CO)C(=O)c2cc(NS(=O)(=O)c3ccc(Cl)cc3)ccc2O[C@@H]1CN(C)C(=O)Nc1ccc2c(c1)OCO2,0.029% [at 42 µM]
22,CCC(=O)N1[C@H](CO)[C@@H](c2ccccc2)[C@H]1CN(C)C(=O)CN1CCOCC1,-0.119%

row,Compound,Tm shift activity
1,O=C(c1cccc(F)c1)N1C[C@H]2[C@@H](c3ccccc31)[C@@H](CO)N2C(=O)c1ccccn1,-0.197% [at 42 µM]
2,CCOc1ccc(NC(=O)c2cccc(-n3cccc3)c2)cc1S(=O)(=O)N1CCOCC1,0.046%
3,CC(C)NC(=O)N1[C@H](CO)[C@H](c2ccccc2-c2ccc(F)cc2)[C@@H]1C#N,0.245%
4,O=C(O)C1CCN(S(=O)(=O)Cc2ccccc2)CC1,0.131%
5,COc1ccc(NC(=O)CN(c2ccc(C(C)C)cc2)S(=O)(=O)c2c(C)noc2C)cc1OC,-0.176%
6,CO[C@@H]1CN(C)C(=O)c2cc(NC(=O)C3CCCC3)ccc2OC[C@H](C)N(CCC(F)(F)F)C[C@H]1C,-0.068%
7,NS(=O)(=O)c1ccc2c(c1)C(=NO)c1cc(S(N)(=O)=O)ccc1-2,0.643%
8,Oc1c(CN2CCOCC2)cc(CN2CCOCC2)c(O)c1O,0.514%
9,O=C(Nc1ccccc1Cl)N1[C@H](CO)[C@@H]2c3ccccc3NC[C@@H]21,-0.115%
10,COc1ccc(NS(=O)(=O)c2cc(N=Nc3c(O)[nH]c(=O)[nH]c3=O)ccc2Cl)cc1,-0.202%
11,COc1ccccc1C(=O)N1C[C@H]2[C@@H](c3ccccc31)[C@H](CO)N2C(=O)C1CCCCC1,-0.165%
12,N#C[C@@H]1[C@@H](c2ccc(C3=CCCCC3)cc2)[C@H](CO)N1S(=O)(=O)c1ccccc1,0.72%
13,Cc1cccc(C(=O)NNC(=O)c2ccc(NS(=O)(=O)c3cccs3)cc2)c1C,-0.21%
14,COc1ccccc1N(C)S(=O)(=O)c1ccc(C(=O)Nc2ccc(C(N)=O)cc2)cc1,0.212%
15,COc1ccccc1NC(=O)c1ccc(NC(=O)COC(=O)c2ccc(O)cc2)cc1,0.436%
16,CCC(C)N(C(=O)COc1ccc(-c2nnco2)cc1)C1CCS(=O)(=O)C1 (stereo not drawn),-0.201%
17,O=C(Nc1cccc(S(=O)(=O)N2CCCCC2)c1)C1=NN(c2ccccc2)C(=O)CC1,0.048%
18,COc1cccc(NC(=O)N[C@@H]2CC[C@@H](CC(=O)Nc3ccccc3)O[C@H]2CO)c1,0.248%
19,CN(C)CC(=O)Nc1ccc2c(c1)[C@H]1C[C@@H](CC(=O)NCC3CC3)O[C@H](CO)[C@H]1O2,-0.011%
20,COC(=O)[C@]1(C)N[C@H](c2ccc(-c3ccccc3)cc2)[C@@H]2C(=O)N(C)C(=O)[C@@H]21,-0.021%
21,Cc1ccc(S(=O)(=O)Nc2ccc3c(c2)CC(=O)N([C@H](C)CO)C[C@@H](C)[C@H](CN(C)C(=O)Nc2ccccc2)O3)cc1,-0.162%
22,COc1ccc(C(=O)Nc2ccccc2N2CCOCC2)cc1S(=O)(=O)N1CCOCC1,-0.009%
